Source: PubChem BioAssay (Tox21)
Inconclusive results are not listed. Where a call stands in place of a potency, no number is given. Unmarked numbers belong to inactive results. Active and inactive are the calls of the source. Calls follow the shape of the dose curve; as a rule, active = well fitted cell-killing curve with a large enough effect in the repeat runs; inconclusive = weak or mixed curves, or effect the other way; inactive = flat fitted curve, though single readings scatter.

Assay: qHTS assay to identify small molecule antagonists of the constitutive androstane receptor (CAR) signaling pathway - cell viability counter screen (AID 1224837); also: nearly all actives have a fitted effect of over 45% in size
Details: HepG2-CYP2B6-hCAR viability, CellTiter-Fluor, 23 h, co-treated with 50 nM CITCO; series mostly up to 92.4 µM
From the text: National Center for Advancing Translational Sciences [NCATS]
NIH Chemical Genomics Center [NCGC]
U.S. Environmental Protection Agency [EPA]
National Institutes of Environmental Health Sciences [NIEHS]
National Toxicology Program [NTP]
U.S. Food and Drug Administration [FDA]
The constitutive androstane receptor (CAR) is a nuclear receptor which regulates multiple drug metabolizing enzymes (DMEs) and transporters. Activating CAR will generally increase the transcription and subsequent translation of CYP2B6 and CYP3A4. These two DMEs represent about 50% of the drug metabolizing potential in the body. When CAR is deactivated, the metabolizing potential in the body will decrease, subsequently increasing the toxicity in the body or lowering the therapeutic potential of a pro-drug. Recently, there have also been studies performed indicating CARs role in energy metabolism and cancer therapy. Therefore, inhibiting CARs activity could have a potential effect on diabetes and cancer. Identifying environmental toxins and compounds which modulate CAR, through the use of the Tox21 10K compound collection, will be an important step in determining the toxicity and potential therapeutic effects these factors will have on the human body. To differentiate true CAR antagonists from cytotoxic substances, the assay is multiplexed with a cell viability assay.
Tox21 Assay Protocol Summary:
A double-stable (hCAR and CYP2B6-2.2kb) transfected cell line, derived from human hepatoma (HepG2) cells, was utilized for the duration of the quantitative high-throughput screens. The HepG2-CYP2B6-hCAR cells were dispensed at 2500 cells/4 uL/well in 1536-well white solid bottom plates using a Multidrop Combi. After the assay plates were incubated at 37 C/5% CO2 for 4 hrs, 23 nL of compounds at 15 concentrations (from 5-48 columns) or positive control (from 1 to 4 columns) were transferred to the assay plates using a Pintool station. One uL of CITCO (final concentration = 50 nM) was added, using a Flying Reagent Dispenser, inside each well. After a 23 hr incubation period at 37 C/5% CO2, 1 uL of CellTiter-Fluor reagent was added into each well of the assay plates using a Flying Reagent Dispenser. The fluorescence intensity in the plates was then measured using a ViewLux plate reader.

| Compound | Potency | activity change, negative = cytotoxicity |
| --- | --- | --- |
| C=CCOCC(CC)(CO)COCC=C | inactive |  |
| C=C1CC[C@H]2C[C@@H]1C2(C)C | inactive |  |
| O=C1OC(=O)C2CCCCC12 (stereo not given) | inactive |  |
| Cc1nc2c([nH]1)c(=O)n(C)c(=O)n2Cc1ccco1 | inactive |  |
| CC/C=C\CCOC(C)=O | inactive |  |
| O=C1CCCN1C1CCCCC1 | inactive |  |
| Nc1nc2c(ncn2COC(CO)CO)c(=O)[nH]1 | inactive |  |
| CCCN(CCC)CCc1cccc2c1CC(=O)N2 | inactive |  |
| NS(=O)(=O)c1cc2c(cc1Cl)NC(C1CC3C=CC1C3)NS2(=O)=O (stereo not given) | inactive |  |
| CO[Si](CCCOCC1CO1)(OC)OC (stereo not given) | inactive |  |
| CCSC(=O)N(CC(C)C)CC(C)C | inactive |  |
| O=C(O)COc1nn(Cc2ccccc2)c2ccccc12 | inactive |  |
| CC(NC(CCc1ccccc1)C(=O)O)C(=O)N1C(=O)N(C)CC1C(=O)O (stereo not given) | inactive |  |
| CCC(C)S (stereo not given) |  | 4.49% [at 3.26 µM] |
| CCc1nccnc1CC |  | -1.21% [at 19 µM] |
| CCO/C([O-])=N/c1c[n+](N2CCOCC2)no1 | inactive |  |
| COC(=O)c1ccc(C)cc1C1=NC(C)(C(C)C)C(=O)N1 (stereo not given) | inactive |  |
| NC(=O)c1ccc([N+](=O)[O-])cc1 | inactive |  |
| CN(C)CCCSc1ccccc1NC(=O)/C=C/c1ccccc1 | inactive |  |
| CCC=O | inactive |  |

| Compound | Potency | activity change, negative = cytotoxicity |
| --- | --- | --- |
| CC(C)(C)NCCNC(C)(C)C | inactive |  |
| N=c1nc(N2CCCCC2)cc(N)n1O | inactive |  |
| CCOC(=O)c1c(C)n(C)c2ccc(O)cc12 | inactive |  |
| C/C=C(\C)C#N | inactive |  |
| CCc1ccc(O)c(OC)c1 | inactive |  |
| CCCCCOC(=O)CCCCC | inactive |  |
| CCOC(=O)[C@H](CCc1ccccc1)N[C@@H](C)C(=O)N1[C@H](C(=O)O)C[C@@H]2CCC[C@@H]21 | inactive |  |
| C[N+](C)(C)CC(O)CC(=O)[O-] (stereo not given) | inactive |  |
| CC(C)CNCC(C)C | inactive |  |
| CCOC(=O)CC(C)=O | inactive |  |
| COC(=O)[C@@H](N)Cc1ccc(O)c(O)c1 | inactive |  |
| CC(=O)OCC(=O)[C@@]1(O)CC[C@H]2[C@@H]3CCC4=CC(=O)CC[C@]4(C)[C@H]3C(=O)C[C@@]21C | inactive |  |
| CC/C=C\CC/C=C/C(OCC)OCC | inactive |  |
| CCCN1CCCC[C@H]1C(=O)Nc1c(C)cccc1C | inactive |  |
| COc1nc(N)nc2c1ncn2[C@@H]1O[C@H](CO)[C@@H](O)[C@@H]1O | inactive |  |
| C=CCCCCCCCCC=O | inactive |  |
| OCCCC1CCCCC1 | inactive |  |
| COC(=O)CCSCCC(=O)OC | inactive |  |
| CN(C)CCCNCCCN(C)C | inactive |  |
| NS(=O)(=O)c1ccc(C(=O)O)cc1 | inactive |  |
